{"source": "the OligoGym collection", "data": [{"biological_target": "MUC4", "test": "pooled miR-30 sensor sort-seq; sequence = guide strand", "details": "shRNA", "values": [{"sequence": "TTCAGGAAGTCAATGACCGGGC", "sensor-assay potency score (higher = more potent)": -0.298}, {"sequence": "TTGTCTGTGAAGTAGAGGGAAT", "sensor-assay potency score (higher = more potent)": -1.17}, {"sequence": "TTTGTCATCTTTCTAATCCAAG", "sensor-assay potency score (higher = more potent)": -1.23}, {"sequence": "TTGAAGAATCCTGACAGCCTTC", "sensor-assay potency score (higher = more potent)": -0.37}, {"sequence": "TTTTTACTGACTTCCCTCGTGT", "sensor-assay potency score (higher = more potent)": 0.677}]}, {"biological_target": "MUDENG", "test": "pooled miR-30 sensor sort-seq; sequence = guide strand", "details": "shRNA", "values": [{"sequence": "TAATCTAAGTTCAAAGAGCAGT", "sensor-assay potency score (higher = more potent)": -0.489}, {"sequence": "TTATTGATGCGTGAACAGCTAT", "sensor-assay potency score (higher = more potent)": -0.441}, {"sequence": "TAGTTTTGTATTCCAAATGTGT", "sensor-assay potency score (higher = more potent)": -0.698}, {"sequence": "AAAAACTTGAACTGAATGCTGA", "sensor-assay potency score (higher = more potent)": -0.0187}, {"sequence": "TTATTCTTAGTTGTACTTCTTC", "sensor-assay potency score (higher = more potent)": 0.0203}, {"sequence": "TTGAACTGAATGCTGATCTGCA", "sensor-assay potency score (higher = more potent)": 0.719}, {"sequence": "TATCCTGAAGTGGAGATCCATT", "sensor-assay potency score (higher = more potent)": -1.27}, {"sequence": "TTGGTGGGGAGACTCAAGCTGA", "sensor-assay potency score (higher = more potent)": -1.09}, {"sequence": "TAAGATCCTAAAATGAAGCTTT", "sensor-assay potency score (higher = more potent)": 0.347}, {"sequence": "TTCTTAGTTGTACTTCTTCCTC", "sensor-assay potency score (higher = more potent)": -1.23}, {"sequence": "TTGAATGACTCTAAAGGTGGAG", "sensor-assay potency score (higher = more potent)": 0.345}, {"sequence": "TAACATTTGGCATGATTCCTTC", "sensor-assay potency score (higher = more potent)": -0.439}]}, {"biological_target": "MUL1", "test": "pooled miR-30 sensor sort-seq; sequence = guide strand", "details": "shRNA", "values": [{"sequence": "TTTAGCTCCCTTGAGCTCTTGG", "sensor-assay potency score (higher = more potent)": -0.00208}, {"sequence": "TACTCTTTAAATCTTCACCCAA", "sensor-assay potency score (higher = more potent)": -0.305}, {"sequence": "TTGAGCTCTTGGGAGACCCGGG", "sensor-assay potency score (higher = more potent)": -0.319}, {"sequence": "TATAACAGCATAAGGCACGCAT", "sensor-assay potency score (higher = more potent)": -0.0376}, {"sequence": "TAACAGACCGCACAGCTCCTTC", "sensor-assay potency score (higher = more potent)": -0.691}, {"sequence": "TTCTATAACAGCATAAGGCACG", "sensor-assay potency score (higher = more potent)": -0.579}, {"sequence": "TTTCTTTAACAGACCGCACAGC", "sensor-assay potency score (higher = more potent)": -0.894}, {"sequence": "ATACACGGTCTCTAGACCCAGA", "sensor-assay potency score (higher = more potent)": -0.85}, {"sequence": "TTGCAGTTTTCCACAAACTGGC", "sensor-assay potency score (higher = more potent)": -0.401}, {"sequence": "TTAACAGACCGCACAGCTCCTT", "sensor-assay potency score (higher = more potent)": -0.45}, {"sequence": "TTAGATAGTACTGCATGCCTTG", "sensor-assay potency score (higher = more potent)": -0.152}]}, {"biological_target": "MUM1L1", "test": "pooled miR-30 sensor sort-seq; sequence = guide strand", "details": "shRNA", "values": [{"sequence": "TTGAGATTTATTTAGGATCTTT", "sensor-assay potency score (higher = more potent)": -0.143}, {"sequence": "TTTGATTGCAGACTTCTTGTAA", "sensor-assay potency score (higher = more potent)": 0.165}, {"sequence": "TTAGATACTTTGCTTCAGCTGC", "sensor-assay potency score (higher = more potent)": -0.267}, {"sequence": "TTTGTTTCTCTTTACAATCAAA", "sensor-assay potency score (higher = more potent)": -1.34}, {"sequence": "TAACACATGCACTTTCCTCTTT", "sensor-assay potency score (higher = more potent)": -0.0342}, {"sequence": "TAACTGGGTAACTAATATCAGC", "sensor-assay potency score (higher = more potent)": -1.56}, {"sequence": "TATTTCTGATATTTAAACCAGA", "sensor-assay potency score (higher = more potent)": -0.575}, {"sequence": "TATTTGATTGCAGACTTCTTGT", "sensor-assay potency score (higher = more potent)": 0.00671}, {"sequence": "TTAGTGATCTTCCATAGGCAGT", "sensor-assay potency score (higher = more potent)": -1.42}, {"sequence": "TTGTGGTACATTTTGAGACAGC", "sensor-assay potency score (higher = more potent)": -1.11}, {"sequence": "TTTGTTTCCACTTCACTTGGAA", "sensor-assay potency score (higher = more potent)": 0.402}, {"sequence": "TAAACCAGACTATCATTCCTGT", "sensor-assay potency score (higher = more potent)": -0.0642}]}]}
